# FEN1 inh: blocks human flap endonuclease 1; 390,000 tested, 0.35% active; Recombinant FEN1 flap cleavage, fluorescence, 15 min; Potency, µM (highest dose often 114 µM), for inactives: at the top dose activity change, negative = inhibition, actives largely listed as inhibitors; P39748; further: nearly all actives have a fitted effect of over 65% in size
#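 With each library titrated from low to high concentration, compounds met 10 nM FEN1 for 15 min at room temperature before 50 nM substrate was added; readings at 0 and 15 min fed four-parameter Hill curve fits.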
# BLM inh: inhibitors of human Bloom syndrome helicase BLM; Potency, µM (doses to about 56.1 µM), inactives show at the highest dose activity change, negative = inhibition, usual class: inhibitors; 350,000 tested, 0.2% active; recombinant BLM DNA unwinding, fluorescence dequenching;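 further: plate controls were vehicle for no effect and no enzyme for full effect; nearly all actives have a fitted effect of over 35% in size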
# RECQ1 helicase: RECQ1 (human) helicase inhibition. P46063. RECQ1 DNA unwinding, red fluorescence kinetic read. Potency, µM (top dose mostly 57.3 µM), for inactives: top-dose activity, negative = inhibition, hits mostly inhibitors. 240,000 tested, 0.54% active. AID 2549;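 further: plate controls were vehicle for no effect and no enzyme for full effect; nearly all actives have a fitted effect of over 30% in size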
# Target sequence (P46063 whole entry, looked up): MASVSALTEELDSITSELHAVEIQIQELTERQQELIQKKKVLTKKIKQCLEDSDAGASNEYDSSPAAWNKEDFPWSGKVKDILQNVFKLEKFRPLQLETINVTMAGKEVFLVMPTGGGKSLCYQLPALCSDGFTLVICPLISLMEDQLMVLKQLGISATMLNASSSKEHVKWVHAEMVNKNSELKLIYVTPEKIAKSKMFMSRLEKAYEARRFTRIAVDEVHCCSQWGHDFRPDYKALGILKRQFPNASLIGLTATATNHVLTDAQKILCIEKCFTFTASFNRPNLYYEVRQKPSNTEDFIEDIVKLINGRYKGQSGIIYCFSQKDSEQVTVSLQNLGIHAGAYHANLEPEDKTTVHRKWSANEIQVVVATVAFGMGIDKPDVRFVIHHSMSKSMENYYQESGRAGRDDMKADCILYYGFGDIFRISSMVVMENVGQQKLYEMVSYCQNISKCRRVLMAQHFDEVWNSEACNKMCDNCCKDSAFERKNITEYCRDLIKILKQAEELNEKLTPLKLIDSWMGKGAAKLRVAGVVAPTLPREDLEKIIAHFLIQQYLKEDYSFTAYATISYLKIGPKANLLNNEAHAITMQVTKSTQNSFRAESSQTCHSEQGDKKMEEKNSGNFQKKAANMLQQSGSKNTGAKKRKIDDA
#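 RECQ1T1 50 nM; forked duplex (20 bp + 30-nt ss tails) 200 nM, ATP 2 mM final; pH 8.0, 2 mM MgCl2, 2.5 ug/ml poly(dI-dC); 15 min compound preincubation; discontinuous kinetic read over 2 h at RT.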
# L3MBTL1 inh: blocks human L3MBTL1. Q9Y468. AlphaScreen L3MBTL1–H3K9me1 peptide binding. Potency, µM (highest dose often 57.1 µM), without a hit: top-dose activity, negative = inhibition, usual class: inhibitors. 230,000 tested, 0.66% active; further: nearly all actives have a fitted effect of over 60% in size
#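 First, the protein-peptide complex forms for 30 min at room temperature (L3MBTL1 50 nM, biotinylated H3K9me1 peptide 75 nM). Next, compounds are pin-transferred and incubated 30 min. Finally, AlphaScreen beads are added and read after 30 min.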
# WRN inhibitor: blocks human WRN helicase; WRN helicase unwinding, fluorescent forked duplex, kinetic; Potency, µM (series often up to 114 µM), inactives show top-dose activity change, negative = inhibition, usual class: inhibitors; 360,000 tested, 0.46% active; Q14191; further: nearly all actives have a fitted effect of over 55% in size
#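 Primary qHTS, 1536-well format. 20 nM WRN + compound, 15 min RT; start with 100 nM forked fluorophore/quencher duplex, 2 mM ATP (final); kinetic read ex 525/em 598 nm.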
# An asterisk follows results filed as active; i = inactive; ? = inconclusive; . = no result given; [ ] = remark or other dose. Shown are actives, neighbours in structure and some others; about 0.99% of the full set was active somewhere. The call rests on the fitted dose curve; in most records, active means well fitted curve in the direction sought with a large enough effect; inconclusive means small, poorly fitted or top-dose-only effect, or another doubt; inactive means no such curve, though single readings can be large; an effect the other way counts as inactive or inconclusive. Unless noted, on the % scale 0 is the no-effect control and ±100 the full control effect; potency means the concentration at half of the fitted maximal effect.
SMILES,FEN1 inh,BLM inh,RECQ1 helicase,L3MBTL1 inh,WRN inhibitor
Cc1cccnc1NCc1ccc(O)c2ncccc12,-29.4%,1.0%,-0.8%,28.2µM*,-6.1%
COc1ccc(C)cc1S(=O)(=O)N1CCN(C/C=C/c2ccccc2)CC1,-1.0%,.,.,-9.8%,-2.2%
COc1ccc(-c2nc3ccc(NC(C)=O)cc3c(=O)n2Cc2cccc(Cl)c2)cc1COc1ccc(NC(C)=O)cc1,79.4µM*,.,.,.,.
COc1ccc(NC(=O)Cn2c(=O)n(CCCCCC(=O)NCc3ccc4c(c3)OCO4)c(=O)c3sccc32)cc1Cl,89.1µM*,-10.1%,.,.,.
CC(Sc1nnc(COc2ccccc2)n1Cc1ccccc1)C(=O)O (centres undefined),-2.4%,-2.6%,-7.0%,16.9%,-1.6%
O=C(/C=C/c1ccco1)N1CCc2ccccc21,1.6%,-4.7%,i,-26.8%,-2.3%
CC(C)c1ccccc1OCC(=O)N(C)CC(=O)Nc1ccc(F)cc1,-11.9%,.,.,2.1%,-4.2%
COCCn1cnnc1SCC(=O)Nc1sc2c(c1C#N)CCC2,1.0%,.,.,-11.1%,?
O=C1NC[C@H](Cc2ccccc2)N(C[C@H]2CCCN2C[C@H](Cc2ccccc2)N2C[C@H](Cc3ccc(O)cc3)N(CC3CCCCCC3)C(=O)C2=O)C1=O,12.2%,.,.,.,2.0%
CCOc1ccc(NC(=O)Cn2sc3nc(C)cc(C)c3c2=O)cc1,89.1µM*,-1.3%,-5.6%,-4.4%,20µM*
NS(=O)(=O)c1ccc(CCNC(=O)c2cc(-c3cccs3)nc3ccccc23)cc1,1.6%,1.3%,8.5%,2.5%,2.3%
Cc1onc(-c2ccccc2)c1C(=O)Nc1sc2c(c1C#N)CCC2,?,-14.5%,-21.2%,?,50.1µM*
O=CN/C=C/c1cc(O)ccc1O,17.8µM*,-27.0%,-25.4%,15.8µM*,-33.7%
COc1ccc(CNC(=O)CN2CCN(S(=O)(=O)c3cc(Br)ccc3Br)CC2)cc1OC,-7.1%,.,.,-2.0%,4.8%
CC(C)n1c(=S)[nH]c2c1c(=O)[nH]c(=O)n2C,14.4%,2.7%,-6.6%,-6.4%,89.1µM*
CCOc1ccc(/C=C/C2=Cc3c(sc(NC(=O)CSc4n[nH]c(N)n4)c3C#N)C(C)(C)C2)cc1,-7.5%,-17.9%,?,-8.5%,44.7µM*
O=C(CSc1nc2ccccc2o1)c1ccc2c(c1)OCCO2,14.0%,-1.7%,-18.1%,9.8%[11.4 µM],-19.5%
Cc1ccc(C(=O)N/N=C/c2ccc(-c3ccccc3[N+](=O)[O-])o2)cn1,-20.3%,-20.6%,-9.8%,19.4%,-28.3%
COc1ccc(O)c(/C=N/NC(=S)Nc2cccc(S(=O)(=O)N(C)C)c2)c1,-24.5%,-18.2%,i,10µM*,-21.7%
CCN1C/C(=C/c2ccc(N3CCOCC3)cc2)C(=O)/C(=C/c2ccc(N3CCOCC3)cc2)C1,79.4µM*,-7.8%,-20.6%,-8.9%,79.4µM*
Cc1c(Cl)sn(-c2ccc(Cl)cc2)c1=O,?,0.7%,28.6%,-5.0%,15.8µM*
COc1ccccc1C1CN(c2ccc(F)cc2F)N=C1c1cccs1 (centres undefined),-3.6%,-7.7%,-9.0%,.,-6.5%
Cc1ccc(-n2c(O)c(C=Nc3cc(C)on3)c3ccccc3c2=O)c(C)c1,-17.6%,-8.5%,-9.0%,11.3%,50.1µM*
CCc1ccc(-n2cccc2/C=C2/C(=N)N3C(=NC2=O)SN=C3S(C)(=O)=O)cc1,?,?,35.5µM*,?,-11.9%[11.6 µM]
CN=c1scc(-c2ccccc2F)n1/N=C/c1ccc(O)c(O)c1O,?,?,7.94µM*,3.55µM*,56.2µM*
SMILES,FEN1 inh,BLM inh,RECQ1 helicase,L3MBTL1 inh,WRN inhibitor
O=C(Cc1ccc(S(=O)(=O)N2CCOCC2)s1)Nc1ccc2c(c1)CCC2,-8.9%,-10.8%,-15.9%,-3.7%,-6.9%
Cc1ncc(CO)c(/C=N/NC(=O)c2cc(O)c(O)c(O)c2)c1O,.,5.62µM*,14.1µM*,1.58µM*,.
Cc1ccc(-n2cccc2/C=C2/C(=N)N3C(=NC2=O)SN=C3S(C)(=O)=O)cc1,?,-27.1%,25.1µM*,?,?
COc1ccc(-c2ccc(/C=N/NC(=O)c3cccnc3)o2)c([N+](=O)[O-])c1,-2.7%,-14.2%,3.98µM*,3.8%,-8.9%
Cc1cc(/C=C\c2ccc3cc(N(C)C)ccc3[n+]2C)c(C)n1-c1ccccc1,-34.4%,?,-1.0%[25.9 µM],31.6µM*,?
COc1ccc(CCn2c(C)nc3c(c(=O)c4ccccc4n3C)c2=O)cc1,50.1µM*,-2.6%,-15.5%,-3.2%,-7.5%
O=C(NCCCN1CCCCCC1)c1cc2c(=O)oc3ccccc3c2s1,70.8µM*,48.5%,.,.,-12.5%
N=C1CCC(=N)c2c1c(O)c1ccccc1c2O,39.8µM*,31.6µM*,?,7.08µM*,31.6µM*
Cc1cccc(C(=O)OC2CCN(C)CC2)c1,-1.1%,-4.1%,-3.3%,-20.2%,-1.8%
CCOC(=O)C1=C(C)Nc2nnnn2C1c1c[nH]c2ccccc12 (centres undefined),.,1.8%,-4.2%,18.0%,.
Cc1cc(C)c2c(c1)C1C=CCC1C(C(=O)O)N2 (centres undefined),22.4µM*,.,.,.,.
Cc1cccc(NS(=O)(=O)c2ccc3[nH]c(=O)oc3c2)c1C,1.3%,.,.,10.1%,-13.1%
O=C(O)c1ccccc1-c1ccc(/C=C2\SC(=O)N(c3ccccc3)C2=O)o1,-14.3%,-7.8%,.,-28.3%,-5.7%[11.6 µM]
O=C(Sc1n[nH]c(=O)[nH]c1=O)c1ccccc1,0.8%,.,.,.,17.8µM*
COc1cccc(-c2nn(C)c3sc(C(=O)NCCCN(C)Cc4ccccc4)cc23)c1,?,50.9%,.,.,13.6%
Cc1cc(C)c2c(c1)NC(C(=O)O)C1CC=CC21 (centres undefined),44.7µM*,-6.8%,.,5.01µM*,50.1µM*
O=C(C1CCCN(CCCc2ccccc2)C1)N1CCCCCC1 (centres undefined),-5.2%,1.3%,-14.0%,-3.5%,-27.9%[57.1 µM]
CC(NC(=O)CCN1C(=O)c2ccccc2S1(=O)=O)c1ccccc1 (centres undefined),0.9%,.,.,10.2%,-7.8%
C=C(C)Cn1c(SCC(=O)O)nnc1-c1ccccc1,5.0%,1.6%,-12.2%,.,5.5%
CC(=O)NC(c1cccs1)c1cc([N+](=O)[O-])c2cccnc2c1O (centres undefined),-19.4%,-22.1%,i,10µM*,-21.9%
CCOC(=O)c1cnc(-n2nc(C)cc2C)nc1Nc1ccc(N(C)C)cc1,3.4%,2.1%,-2.3%,3.16µM*,-5.7%
O=C1CN(C(=O)COc2ccc(Cl)cc2)C(c2ccc(F)cc2)c2cc(Br)ccc2N1 (centres undefined),-11.7%,-15.7%,.,.,.
Cn1cc(S(=O)(=O)c2ccccc2)c(=O)c2cc(F)c(N3CCN(c4ccc(F)cc4)CC3)cc21,-8.4%,1.5%,.,.,.
c1ccc(-c2csc(N3CCCCCC3)n2)cc1,10.7%,-3.6%,-2.9%,10.8%,7.4%
Cc1ccc(C(=O)NNC(=O)CSc2nnc3c(n2)[nH]c2ccc(C)cc23)cc1,7.9%,-4.3%,-4.1%,0.4%,3.3%
c1cc(N2CCOCC2)ccc1-c1ccc2nncn2c1,.,.,.,.,3.2%
O=C(CCNS(=O)(=O)c1ccccc1)OCC(=O)c1ccc(Cl)cc1,-19.4%,.,.,0.4%,6.2%
O=C(CCN1C(=O)/C(=C/c2ccco2)SC1=S)Nc1ccc(O)cc1C(=O)O,35.5µM*,28.6%,.,.,31.6µM*

# High-throughput results deposited in PubChem BioAssay by National Center for Advancing Translational Sciences (NCATS).
